# Source: PubChem BioAssay
# Entries with a potency or affinity are not part of this list. Results filed as inconclusive are left out. Calls of active or inactive are those of the source.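 Rule for the calls, unless noted: active = fitted dose curve reaches 40% lysis signal rise at or below the highest valid concentration tested for that sample; inconclusive = flat fit between 30% and 70%, or poor curve fit; inactive = signal falls, stays flat within 30%, or no crossing.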
# Assay: Cryptococcus neoformans growth inhibition, dose response, Alamar Blue, cherry-picks (AID 686998;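 active = falling signal with fitted half-maximal potency no higher than twice the top valid tested dose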)
# Details: 24 h; series mostly up to 35 µM; activity change, negative = inhibition: at the top concentration
row,SMILES,"activity change, negative = inhibition"
1,COc1ccccc1CNC(=O)COc1ccc2c(c1)CCC2,-41.1% (inactive)
2,C[C@H](CO)N1C[C@H](C)[C@H](CN(C)C(=O)Nc2cccc3ccccc23)Oc2ccc(NC(=O)Nc3ccccc3)cc2C1=O,22.7% (inactive)
3,CCCNC(=O)N(C)C[C@@H]1Oc2ncc(C#CC3CCCCC3)cc2C(=O)N([C@H](C)CO)C[C@@H]1C,10.5% (inactive)
4,O=C(NC1CCCCC1)N[C@@H]1CC[C@@H](CCNS(=O)(=O)c2ccc(Cl)cc2)O[C@H]1CO,46.9% (inactive)
5,C[C@@H]1CN([C@@H](C)CO)C(=O)c2cc(NS(=O)(=O)c3ccc(F)cc3)ccc2O[C@@H](C)CCCCO[C@@H]1CN(C)Cc1ccc2c(c1)OCO2,16.5% (inactive)

# Assay: inducers of Cryptococcus neoformans cell lysis, dose response, AK release luminescence, cherry-picks (AID 687000);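 note: luminescent detection of adenylate kinase leaking from lysed yeast; 0% = median neutral control signal and 100% = double that signal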
# Details: C. neoformans lysis, adenylate kinase release luminescence, 4 h, 100% = twice the neutral-control signal; series mostly up to 15 µM; lysis activity: at the top concentration
row,SMILES,lysis activity
1,C[C@@H](NC(=O)C[C@H]1CC[C@@H](NC(=O)Cc2ccccn2)[C@@H](CO)O1)c1ccccc1,-7.89% (inactive)
2,CC(=O)N1CCN(c2ccc(NC(=S)NC(=O)c3ccc(C)c([N+](=O)[O-])c3)cc2)CC1,-16.7% (inactive)
3,CO[C@H](CN(C)Cc1ccc2c(c1)OCO2)[C@@H](C)CN(C(=O)c1ccccc1)[C@@H](C)CO,10.2% (inactive)
4,CN1C(=O)c2cc(NC(=O)NC3CCCC3)ccc2OC[C@H]2O[C@@H](CC(=O)NCC3CC3)CC[C@@H]21,3.02% [at 16 µM] (inactive)
5,COc1cccc(S(=O)(=O)Nc2ccc3c(c2)[C@@H]2C[C@@H](CC(=O)NCc4cccc(F)c4)O[C@H](CO)[C@@H]2O3)c1,3.87% (inactive)
6,COc1ccccc1NC(=O)N[C@@H]1CC[C@H](CCn2cc(-c3ccccc3OC)nn2)O[C@H]1CO,-9.24% (inactive)
7,O=C(NC1CCCC1)N1CCCCN2[C@H](CO)[C@@H](c3ccc(-c4cncnc4)cc3)[C@H]2C1,-4.8% (inactive)
8,C[C@H](O)C#Cc1cnc2c(c1)C(=O)N([C@@H](C)CO)C[C@@H](C)[C@@H](CN(C)C(=O)Cc1ccncc1)O2,-0.72% (inactive)
9,COc1cccc(S(=O)(=O)N(C)C[C@@H]2Oc3ncc(-c4cccc(F)c4)cc3C(=O)N([C@H](C)CO)C[C@@H]2C)c1,-10.6% (inactive)
10,Cc1nnc(NC(=O)CSc2ncnc3c2cnn3-c2ccccc2C)s1,4.63% (inactive)
11,CC(C)NC(=O)Nc1ccc2c(c1)CC(=O)N([C@H](C)CO)C[C@@H](C)[C@H](CN(C)Cc1ccc3c(c1)OCO3)O2,-10% (inactive)
12,CC(C)NC(=O)NCC[C@@H]1CC[C@@H](NC(=O)CN(C)C)[C@@H](CO)O1,3.26% (inactive)
13,Cc1cc(C)c(N2CCCC2C(=O)Nc2cccc(C(F)(F)F)c2)c(C)c1 (centres undefined),-3.13% [at 19.5 µM] (inactive)
14,CO[C@H]1CN(C)C(=O)c2cc(NS(=O)(=O)c3ccc(C)cc3)ccc2OC[C@@H](C)N(C(=O)NC(C)C)C[C@@H]1C,-11.9% (inactive)
15,COc1ccccc1NC(=O)N[C@H]1CC[C@@H](CCn2cc(-c3ccccc3OC)nn2)O[C@@H]1CO,8.23% (inactive)
16,C[C@@H]1CN([C@@H](C)CO)C(=O)c2cccc(NS(=O)(=O)c3ccc(F)cc3)c2O[C@H]1CN(C)S(=O)(=O)c1ccc(Cl)cc1,2.85% (inactive)
17,C[C@H]1CCCCO[C@H](CN(C)C(=O)c2ccncc2)[C@@H](C)CN([C@@H](C)CO)C(=O)c2cc(NC(=O)Cc3ccccc3)ccc2O1,-13.4% (inactive)
18,CC(=O)NC[C@H]1[C@@H](c2ccc(C3=CCCC3)cc2)[C@@H](CO)N1C(=O)NC(C)C,5.44% (inactive)
19,CCC(C)(C(=O)Nc1cccc(C)c1)N1CCC1=O (centres undefined),-0.275% [at 28.5 µM] (inactive)
20,C[C@@H]1CCCCO[C@H](CN(C)C(=O)Nc2ccc(F)cc2)[C@H](C)CN([C@@H](C)CO)C(=O)c2cc(NS(=O)(=O)c3ccc(Cl)cc3)ccc2O1,-6.52% (inactive)

row,SMILES,lysis activity
1,O=C(C[C@@H]1CC[C@H](NC(=O)Cc2ccccn2)[C@H](CO)O1)NCCc1ccccc1,18.5% (inactive)
2,O=C(Nc1cccc(F)c1)N[C@H]1CC[C@@H](CCNS(=O)(=O)c2cccc(Cl)c2)O[C@@H]1CO,-2.81% (inactive)
3,CCNC(=O)Nc1ccc2c(c1)C(=O)N(C)[C@H]1CC[C@H](CC(=O)N[C@@H](C)c3ccccc3)O[C@H]1CO2,3.08% (inactive)
4,Cc1cccc(C)c1NC(=O)CN1CCCC1,-1.46% (inactive)
5,CN1CCN(C(=O)CN(c2ccc(I)cc2)S(=O)(=O)c2ccccc2)CC1,-4.82% [at 10 µM] (inactive)
6,C[C@@H]1CN([C@@H](C)CO)S(=O)(=O)c2ccc(C#Cc3ccc(F)cc3)cc2O[C@H]1CN(C)C(=O)NC1CCCC1,-14.7% (inactive)
7,CC(=O)NNC(=O)CSc1nnc(-c2ccccc2)c(-c2ccccc2)n1,-15% (inactive)
8,CC(C)(C)C(=O)N1CCCC1C(=O)Nc1ccccc1 (centres undefined),17.3% [at 28.5 µM] (inactive)
9,O=C(C[C@@H]1C[C@@H]2c3cc(NC(=O)Nc4ccc(F)cc4)ccc3O[C@@H]2[C@@H](CO)O1)NCC1CC1,-6.87% [at 13.5 µM] (inactive)
10,C[C@H](CO)N1C[C@H](C)[C@H](CN(C)S(=O)(=O)c2ccc(F)cc2)Oc2ccc(NS(=O)(=O)c3ccc(Cl)cc3)cc2C1=O,-17.7% (inactive)
11,COCCNC(=O)C[C@@H]1CC[C@H]2[C@@H](COC[C@H](O)CN2Cc2cccc(-c3ccncc3)c2)O1,11.7% (inactive)
12,CC(C)NC(=O)Nc1cccc2c1O[C@H](CN(C)C)[C@H](C)CN([C@H](C)CO)C2=O,12% (inactive)
13,COc1cccc(S(=O)(=O)N(C)C[C@H]2OCc3cnnn3CCCC(=O)N([C@H](C)CO)C[C@H]2C)c1,-0.227% (inactive)
14,C[C@@H]1CN([C@@H](C)CO)C(=O)c2cccc(N(C)C)c2O[C@H]1CN(C)C(=O)Nc1ccc(C(F)(F)F)cc1,-3.99% (inactive)
15,COc1ccccc1CNC(=O)COc1ccc2c(c1)CCC2,-19.2% (inactive)
16,C[C@H](CO)N1C[C@H](C)[C@H](CN(C)C(=O)Nc2cccc3ccccc23)Oc2ccc(NC(=O)Nc3ccccc3)cc2C1=O,9.12% (inactive)
17,CCCNC(=O)N(C)C[C@@H]1Oc2ncc(C#CC3CCCCC3)cc2C(=O)N([C@H](C)CO)C[C@@H]1C,5.66% (inactive)
18,O=C(NC1CCCCC1)N[C@@H]1CC[C@@H](CCNS(=O)(=O)c2ccc(Cl)cc2)O[C@H]1CO,1.77% (inactive)
19,C[C@@H]1CN([C@@H](C)CO)C(=O)c2cc(NS(=O)(=O)c3ccc(F)cc3)ccc2O[C@@H](C)CCCCO[C@@H]1CN(C)Cc1ccc2c(c1)OCO2,-6.97% (inactive)
